Test results taken from PubChem BioAssay (NCATS).
Inconclusive results are not listed. The list shows a part of the results. A call without a number means that no potency is given here. Active and inactive are the calls of the source. Unless noted, the call rests on the fitted dose curve; in most records, active means well fitted curve in the direction sought with a large enough effect; inconclusive means small, poorly fitted or top-dose-only effect, or another doubt; inactive means no such curve, though single readings can be large; an effect the other way counts as inactive or inconclusive.

Tests used:
[1] = qHTS for differential inhibitors of proliferation of Plasmodium falciparum line HB3 (AID 1886); settings: Potency: Plasmodium falciparum HB3 proliferation inhibition;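 further: parasites grown with compound for 72 h before SYBR Green readout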; further: potency means the concentration at half of the fitted maximal effect
[2] = qHTS Assay for Modulators of Human Peripheral Myelin Protein 22 (PMP22) Expression/Activity (AID 1967; active means well fitted curve in the direction sought with a large enough effect in the signal ratio; the % refers to the signal ratio)
How it was run: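 Mouse MSC80 Schwann cells carrying Pmp22 promoter–green click beetle luciferase plus EF-alpha–red luciferase control, dosed 24 h at 37 °C. Dual-filter luminescence, overlap-corrected; %Activity from green/red ratio normalised to untreated cells, concentration-response curves fitted.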

[3] = biological target: Ferritin light chain (Equus caballus) (UniProt P02791); assay: qHTS Validation Assay for Identification of Novel General Anesthetics (AID 2323); further: series mostly up to about 77 µM
How it was run: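 Horse-spleen apoferritin (10 uM) in PBS with 50% saturated 1-aminoanthracene; compounds pin-transferred, 10 min at room temperature. Fluorescence read at 380/535 nm, normalized to free 1-AMA and 1-AMA/apoferritin values; four-parameter Hill fit.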

[4] = biological target: ATP-dependent DNA helicase Q1 (Homo sapiens) (UniProt P46063); assay: qHTS Validation Assay for Inhibitors of RecQ-Like Dna Helicase 1 (RECQ1) (AID 2353)
How it was run: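 50 nM RECQ1T1 preincubated 15 min with compound in Tris pH 8.0 buffer with MgCl2, DTT, Tween-20 and 2.5 ug/ml poly(dI-dC); started with 200 nM TAMRA/BHQ-2 forked duplex and 2 mM ATP. Unwinding read as fluorescence (525/598 nm), two reads 2 h apart.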

[5] = biological target: RecQ-like DNA helicase BLM (Homo sapiens) (UniProt P54132); assay: qHTS Validation Assay for Inhibitors of Bloom's syndrome helicase (BLM) (AID 2364)
How it was run: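 50 nM BLM preincubated 15 min at room temperature with compound in pH 8.0 Tris buffer containing 2.5 ug/ml poly(dI-dC); started with 200 nM TAMRA/BHQ-2 forked duplex and 2 mM ATP (final). Unwinding read as TAMRA fluorescence increase, two reads 2 h apart.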

[6] = Cytometric Cell-Based qHTS for Inhibitors of the mTORC1 Signaling Pathway in MEF (Tsc2-/-, p53-/-) Cells (AID 2660);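 further: percent of cells above a phospho-rpS6 to PI ratio cutoff in each well; series mostly up to about 38 µM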
How it was run: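 Immunofluorescence qHTS of rpS6 Ser235/236 phosphorylation: MEFs (Tsc2-/-, p53-/-) treated 24 h, 37 C, in DMEM + 10% FBS. Alexa-488 signal normalized to PI count, referenced to rapamycin (7.5 nM) and DMSO; PI cell number recorded for viability.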

[7] = High Content Imaging Cell-Based qHTS for Inhibitors of the mTORC1 Signaling Pathway in MEF (Tsc2-/-, p53-/-) Cells (AID 2666);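 further: percent of cells scored positive for phospho-rpS6 Ser235/236 immunostaining by imaging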
How it was run: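 Phospho-rpS6 (Ser235/236) immunofluorescence, normalized and scored as % positive cells using rapamycin and DMSO controls, was read in empty-vector Tsc2-/-, p53-/- MEFs after 24 h compound exposure at 37 C; propidium iodide counted cells.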

[8] = High Content Imaging Cell-Based qHTS for Inhibitors of the mTORC1 Signaling Pathway in MEF Cells (AID 2667);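 further: Tsc2-/- p53-/- MEFs stably re-expressing wild-type Tsc2 exposed 24 h; series mostly up to about 38 µM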
How it was run: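 WT MEFs (Tsc2-/-, p53-/- re-expressing Tsc2), in DMEM + 10% FBS, were treated with compound for 24 h at 37 C. Cells were then fixed and stained for phospho-rpS6 Ser235/236 with propidium iodide as cell count. Values are % positive cells, with thresholds set against rapamycin-treated cells.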

[9] = Cytometry Cell-Based qHTS for Inhibitors of the mTORC1 Signaling Pathway in MEF cells (AID 2668);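 further: Tsc2-/- p53-/- mouse embryonic fibroblasts stably re-expressing wild-type Tsc2; percent cells positive for phospho-rpS6 Ser235/236 relative to propidium iodide stain; series mostly up to about 38 µM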
How it was run: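 MEFs (Tsc2-/-, p53-/- stably expressing WT Tsc2) treated 24 h at 37 degree Celsius, fixed, stained with Alexa-488 anti-phospho-rpS6 Ser235/236 and propidium iodide; Acumen laser scanning. Reported as % positive cells, phospho-S6 normalized to PI.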

[10] = Validation screen for inhibitors of Lassa infection (AID 463096; calls by dose curve)
[11] = Validation screen for small molecules that induce DNA re-replication in MCF 10A normal breast cells (AID 463097); further: nearly all actives have a fitted effect of over 60% in size; further: potency means the concentration at half of the fitted maximal effect
How it was run: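 MCF 10A cells exposed to compound 48 hr at 37 C, 5% CO2, then Hoechst-stained 40 min. Laser-scanning imaging of nuclear DNA content (405 nm ex, 500-530 nm em); re-replication scored as rise in nuclei with elevated fluorescence intensity.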

[12] = biological target: Ubiquitin carboxyl-terminal hydrolase 2 (Homo sapiens) (UniProt O75604); assay: qHTS Validation Assay for Inhibitors of Ubiquitin-specific Protease USP2a Using CHOP2 as the Reporter (AID 463106)
How it was run: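 USP2 core (10 nM final) was preincubated with compound 30 min at RT in pH 8.0 Tris/CaCl2/beta-ME/CHAPS buffer. Ub-CHOP2 and reporter substrate (25 nM final each) were then added, with fluorescence (Ex 485/Em 531) read after 60 min. Data were normalized to NEM full inhibition and fitted to concentration-response curves.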

[13] = biological target: DNA polymerase III PolC-type (Bacillus subtilis (strain 168)) (UniProt P13267); assay: qHTS Validation Assay for the Inhibitors of DNA Replication in Gram-Positive Bacteria (AID 485295);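 further: PicoGreen fluorescence of double-stranded DNA made on primed circular M13 template; series mostly up to about 57 µM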
How it was run: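 Reconstituted B. subtilis Pol III holoenzyme (PolC, beta clamp, SSB, primase) preincubated with compound, then M13Gori single-stranded circular template with dNTPs/NTPs added; room temperature reaction. Stopped with EDTA/PicoGreen; dsDNA fluorescence read, EDTA as full-inhibition control.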

[14] = biological target: Tumor susceptibility gene 101 protein (Homo sapiens) (UniProt Q99816); assay: qHTS Validation Assay for Iinhibitors of HIV-1 Budding by Blocking the Interaction of PTAP/TSG101 (AID 485342; calls by dose curve)
How it was run: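 Tsg101 binding domain (10 uM) with FITC-labeled PTAP peptide (50 nM) in HEPES pH 7.5 buffer, 20 min at r.t. with compounds. Binding measured by fluorescence polarization.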

[15] = qHTS Validation Assay to Find Inhibitors of Chronic Active B-Cell Receptor Signaling (AID 485345; active means well fitted curve in the direction sought with a large enough effect in the main read-out, with a control signal flat, not every such curve was filed as active)
How it was run: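 TMD8 ABC-DLBCL cells stably carrying doxycycline-inducible IkappaBalpha–green luciferase fusion plus unfused red luciferase; compounds 46 uM to 3 nM, 4 h at 37C with doxycycline. Corrected green/red luminescence ratio normalized to 10 uM MG-132 and basal cell wells; curves fitted.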

[16] = biological target: Beta-2 adrenergic receptor (Homo sapiens) (UniProt P07550); assay: qHTS validation assay of beta-arrestin-biased ligands of beta2-adrenergic receptor (AID 485366)
How it was run: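 Arrestin-recruitment (Tango) reporter: ligand-bound beta2-AR recruits beta-arrestin, releasing tTA, which upregulates luciferase. Titrations of up to 46 microM incubated 18 hr at 37 degrees C before luminescent readout.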

[17] = biological target: ATP-dependent 6-phosphofructokinase (Trypanosoma brucei brucei) (UniProt O15648); assay: qHTS Validation Assay to Find Inhibitors of T. brucei phosphofructokinase (AID 485368)
How it was run: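 Steps: substrate mix (0.5 mM F6P, 0.1 mM ATP, MgCl2, TEA pH 8.0); compound; 1.25 nM T. brucei PFK; 45 min RT; ATP depletion 10 min; ADP-to-ATP detection 10 min; luminescence read; curve fitting and classification.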

[18] = biological target: Endonuclease 4 (Escherichia coli (strain K12)) (UniProt P0A6C1); assay: Counterscreen for APE1 Inhibitors: qHTS Assay for Inhibitors of Endonuclease IV (AID 2565)
How it was run: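 Cleavage of a quenched abasic-site DNA duplex (50 nM, 5'-TAMRA, 3'-BHQ-2) by 2 nM enzyme is followed as fluorescence increase. Compounds are preincubated with enzyme 15 min at room temperature before substrate addition.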

[19] = biological target: DNA repair nuclease/redox regulator APEX1 (Homo sapiens) (UniProt P27695); assay: Confirmation qHTS Assay for Inhibitors of the Human Apurinic/apyrimidinic Endonuclease 1 (APE1) (AID 2572);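 further: fluorescence gain from purified APE1 cutting a TAMRA/BHQ-2 THF abasic duplex; nearly all actives have a fitted effect of over 30% in size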
How it was run: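 Readout: kinetic fluorescence (Ex 525, Em 598 nm) from APE1 incision of a 5'-TAMRA, 3'-BHQ-2 duplex containing a THF abasic site at 50 nM final. Compound preincubation 15 min, room temperature.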

Sequence of RecQ-like DNA helicase BLM (Homo sapiens) (P54132 whole entry, looked up): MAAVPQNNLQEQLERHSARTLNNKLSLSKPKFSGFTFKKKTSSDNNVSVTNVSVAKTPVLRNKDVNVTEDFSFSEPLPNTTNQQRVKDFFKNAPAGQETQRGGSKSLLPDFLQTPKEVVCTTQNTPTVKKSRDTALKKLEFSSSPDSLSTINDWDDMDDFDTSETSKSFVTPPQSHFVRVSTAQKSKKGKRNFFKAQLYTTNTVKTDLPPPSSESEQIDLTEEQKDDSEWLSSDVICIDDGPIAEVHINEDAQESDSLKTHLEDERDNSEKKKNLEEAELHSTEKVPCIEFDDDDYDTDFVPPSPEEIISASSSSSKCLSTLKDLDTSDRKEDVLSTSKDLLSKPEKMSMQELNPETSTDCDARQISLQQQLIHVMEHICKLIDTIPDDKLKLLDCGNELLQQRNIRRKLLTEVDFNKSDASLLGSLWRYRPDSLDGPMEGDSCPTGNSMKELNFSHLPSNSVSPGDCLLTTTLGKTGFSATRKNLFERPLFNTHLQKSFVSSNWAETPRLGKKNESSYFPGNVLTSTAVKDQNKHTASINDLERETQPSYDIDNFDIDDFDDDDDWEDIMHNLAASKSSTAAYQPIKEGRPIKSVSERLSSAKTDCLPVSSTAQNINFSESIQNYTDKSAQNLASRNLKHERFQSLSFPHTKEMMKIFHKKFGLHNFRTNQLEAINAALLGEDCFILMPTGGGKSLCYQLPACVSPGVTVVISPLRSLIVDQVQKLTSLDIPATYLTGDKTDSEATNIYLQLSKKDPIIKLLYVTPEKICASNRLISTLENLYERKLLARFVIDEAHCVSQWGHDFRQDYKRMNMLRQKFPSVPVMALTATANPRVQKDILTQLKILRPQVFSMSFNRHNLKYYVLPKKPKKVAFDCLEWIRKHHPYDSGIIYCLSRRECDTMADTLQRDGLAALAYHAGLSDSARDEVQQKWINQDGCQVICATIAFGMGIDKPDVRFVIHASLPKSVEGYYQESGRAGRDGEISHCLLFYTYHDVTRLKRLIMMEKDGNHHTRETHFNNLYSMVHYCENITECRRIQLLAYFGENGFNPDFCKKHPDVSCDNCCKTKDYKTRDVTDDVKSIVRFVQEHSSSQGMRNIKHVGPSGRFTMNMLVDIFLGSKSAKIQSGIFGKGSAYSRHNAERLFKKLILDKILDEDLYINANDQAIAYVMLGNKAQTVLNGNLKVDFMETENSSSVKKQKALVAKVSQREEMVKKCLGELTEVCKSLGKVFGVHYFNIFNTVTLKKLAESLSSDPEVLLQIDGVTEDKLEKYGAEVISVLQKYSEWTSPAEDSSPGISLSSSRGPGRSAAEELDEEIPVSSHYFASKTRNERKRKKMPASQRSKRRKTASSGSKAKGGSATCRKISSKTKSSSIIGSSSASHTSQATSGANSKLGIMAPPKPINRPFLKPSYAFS
Sequence of ATP-dependent 6-phosphofructokinase (Trypanosoma brucei brucei) (O15648 whole entry, looked up): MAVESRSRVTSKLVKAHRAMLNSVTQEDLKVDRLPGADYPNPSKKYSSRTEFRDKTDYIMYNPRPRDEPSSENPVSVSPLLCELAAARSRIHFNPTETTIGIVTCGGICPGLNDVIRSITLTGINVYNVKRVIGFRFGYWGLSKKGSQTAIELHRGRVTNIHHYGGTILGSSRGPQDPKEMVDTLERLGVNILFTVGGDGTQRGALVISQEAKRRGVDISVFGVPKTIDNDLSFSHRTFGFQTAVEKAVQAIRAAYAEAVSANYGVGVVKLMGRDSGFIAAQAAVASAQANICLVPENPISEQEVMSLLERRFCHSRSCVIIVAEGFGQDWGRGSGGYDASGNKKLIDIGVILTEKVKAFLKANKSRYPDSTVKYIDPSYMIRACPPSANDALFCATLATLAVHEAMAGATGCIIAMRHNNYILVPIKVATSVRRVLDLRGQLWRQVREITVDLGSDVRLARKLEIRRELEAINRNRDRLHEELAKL
Sequence of Ubiquitin carboxyl-terminal hydrolase 2 (Homo sapiens) (O75604 whole entry, looked up): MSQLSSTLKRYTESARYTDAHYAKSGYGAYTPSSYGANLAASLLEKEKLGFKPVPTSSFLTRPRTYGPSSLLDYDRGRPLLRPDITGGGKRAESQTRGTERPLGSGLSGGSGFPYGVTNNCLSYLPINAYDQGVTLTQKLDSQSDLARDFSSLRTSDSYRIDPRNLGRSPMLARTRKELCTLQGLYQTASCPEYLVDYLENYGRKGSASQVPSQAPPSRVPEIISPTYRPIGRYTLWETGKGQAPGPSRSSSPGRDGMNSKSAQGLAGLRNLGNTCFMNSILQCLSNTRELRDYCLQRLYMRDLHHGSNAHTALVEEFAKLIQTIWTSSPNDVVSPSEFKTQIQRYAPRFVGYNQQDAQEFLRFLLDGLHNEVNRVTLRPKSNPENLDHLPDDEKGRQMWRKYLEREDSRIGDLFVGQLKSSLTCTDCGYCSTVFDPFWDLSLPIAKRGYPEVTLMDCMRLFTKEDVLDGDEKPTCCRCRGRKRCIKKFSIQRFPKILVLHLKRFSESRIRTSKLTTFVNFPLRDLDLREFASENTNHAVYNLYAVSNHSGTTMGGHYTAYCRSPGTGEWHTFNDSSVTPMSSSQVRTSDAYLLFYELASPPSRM
Sequence of Tumor susceptibility gene 101 protein (Homo sapiens) (Q99816 whole entry, looked up, the tested form may be a part): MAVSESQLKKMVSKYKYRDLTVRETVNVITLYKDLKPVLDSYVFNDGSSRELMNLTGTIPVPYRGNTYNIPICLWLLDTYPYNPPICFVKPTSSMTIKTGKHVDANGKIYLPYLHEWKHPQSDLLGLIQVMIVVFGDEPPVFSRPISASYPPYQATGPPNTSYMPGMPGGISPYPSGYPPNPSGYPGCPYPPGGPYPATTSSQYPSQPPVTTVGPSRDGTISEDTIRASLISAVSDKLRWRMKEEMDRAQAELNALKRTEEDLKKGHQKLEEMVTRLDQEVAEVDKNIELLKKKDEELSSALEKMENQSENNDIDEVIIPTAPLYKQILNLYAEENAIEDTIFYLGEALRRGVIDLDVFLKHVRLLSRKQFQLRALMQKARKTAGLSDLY
Sequence of Ferritin light chain (Equus caballus) (P02791 2-175 limits assumed): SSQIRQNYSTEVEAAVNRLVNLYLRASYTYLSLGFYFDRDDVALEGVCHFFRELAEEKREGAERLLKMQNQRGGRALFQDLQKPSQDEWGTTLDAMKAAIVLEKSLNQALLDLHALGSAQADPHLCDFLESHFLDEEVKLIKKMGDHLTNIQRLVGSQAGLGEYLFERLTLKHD
Sequence of DNA polymerase III PolC-type (Bacillus subtilis (strain 168)) (P13267 whole entry, looked up): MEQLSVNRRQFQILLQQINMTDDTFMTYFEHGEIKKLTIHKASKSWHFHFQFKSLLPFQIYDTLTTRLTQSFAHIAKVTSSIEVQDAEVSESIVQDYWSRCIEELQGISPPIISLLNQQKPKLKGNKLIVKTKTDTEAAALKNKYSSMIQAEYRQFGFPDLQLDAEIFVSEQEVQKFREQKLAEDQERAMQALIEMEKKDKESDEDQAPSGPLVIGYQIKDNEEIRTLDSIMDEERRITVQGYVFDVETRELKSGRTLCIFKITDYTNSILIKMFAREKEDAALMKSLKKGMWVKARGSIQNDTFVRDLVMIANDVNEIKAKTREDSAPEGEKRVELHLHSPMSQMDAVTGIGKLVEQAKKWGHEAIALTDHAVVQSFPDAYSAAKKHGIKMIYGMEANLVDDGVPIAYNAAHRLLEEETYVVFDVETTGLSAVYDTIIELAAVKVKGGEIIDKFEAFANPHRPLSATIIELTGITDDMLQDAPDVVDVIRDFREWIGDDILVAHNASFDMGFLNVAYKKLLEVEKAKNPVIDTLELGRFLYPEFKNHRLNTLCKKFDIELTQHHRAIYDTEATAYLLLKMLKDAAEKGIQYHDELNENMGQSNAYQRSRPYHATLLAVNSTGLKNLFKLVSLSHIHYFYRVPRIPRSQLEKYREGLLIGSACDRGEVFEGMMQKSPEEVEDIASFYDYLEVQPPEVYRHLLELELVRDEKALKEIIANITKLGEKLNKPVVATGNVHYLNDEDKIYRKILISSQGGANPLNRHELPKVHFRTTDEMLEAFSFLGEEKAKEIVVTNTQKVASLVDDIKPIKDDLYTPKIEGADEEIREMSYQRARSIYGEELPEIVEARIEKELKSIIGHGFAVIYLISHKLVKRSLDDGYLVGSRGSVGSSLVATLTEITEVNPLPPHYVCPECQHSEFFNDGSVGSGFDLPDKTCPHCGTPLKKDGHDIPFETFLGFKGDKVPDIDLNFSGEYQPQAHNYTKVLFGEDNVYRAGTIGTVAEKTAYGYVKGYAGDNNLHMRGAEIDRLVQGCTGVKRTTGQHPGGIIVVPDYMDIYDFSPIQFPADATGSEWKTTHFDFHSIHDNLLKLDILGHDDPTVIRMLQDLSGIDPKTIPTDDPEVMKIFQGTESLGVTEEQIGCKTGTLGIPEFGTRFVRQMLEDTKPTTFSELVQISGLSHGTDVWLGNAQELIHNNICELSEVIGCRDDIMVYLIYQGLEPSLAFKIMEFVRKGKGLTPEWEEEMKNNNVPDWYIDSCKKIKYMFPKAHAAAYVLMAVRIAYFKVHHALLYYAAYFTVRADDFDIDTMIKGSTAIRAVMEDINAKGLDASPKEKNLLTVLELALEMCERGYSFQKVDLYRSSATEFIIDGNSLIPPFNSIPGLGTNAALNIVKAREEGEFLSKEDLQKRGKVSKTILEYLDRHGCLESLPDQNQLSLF
Sequence of Beta-2 adrenergic receptor (Homo sapiens) (P07550 whole entry, looked up): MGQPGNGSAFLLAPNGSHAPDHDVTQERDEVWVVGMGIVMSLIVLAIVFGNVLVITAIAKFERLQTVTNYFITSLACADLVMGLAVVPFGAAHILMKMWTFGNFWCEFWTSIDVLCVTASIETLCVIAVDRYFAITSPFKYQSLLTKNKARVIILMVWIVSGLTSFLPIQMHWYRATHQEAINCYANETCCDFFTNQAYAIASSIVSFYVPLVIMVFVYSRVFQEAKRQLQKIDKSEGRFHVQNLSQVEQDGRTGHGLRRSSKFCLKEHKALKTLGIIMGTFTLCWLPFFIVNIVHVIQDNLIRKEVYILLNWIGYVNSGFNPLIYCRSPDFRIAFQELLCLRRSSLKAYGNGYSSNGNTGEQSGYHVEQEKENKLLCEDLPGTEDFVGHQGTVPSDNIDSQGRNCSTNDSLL

Row | SMILES | Potency [1] | outcome [2] | outcome [3] | Potency [4] | Potency [5] | Potency [6] | Potency [7] | Potency [8] | Potency [9] | Potency [10] | Potency [11] | Potency [12] | Potency [13] | outcome [14] | Potency [15] | outcome [16] | Potency [17] | outcome [18] | outcome [19]
1 | Clc1ccc(N2CC3CCC(C2)N3)nn1 | inactive | inactive | inactive | inactive | inactive | inactive | inactive | inactive | inactive | inactive | inactive | inactive | inactive | inactive | inactive | inactive | inactive |  | 
2 | CC(C)CC(NP(=O)(O)O[C@@H]1O[C@@H](C)[C@H](O)[C@@H](O)[C@H]1O)C(=O)NC(Cc1c[nH]c2ccccc12)C(=O)O (stereo not given in full) | inactive | inactive | inactive | inactive |  |  |  |  |  | inactive |  |  |  |  |  |  |  |  | 
3 | O=S1(=O)N(CCN2CC=C(c3c[nH]c4cc(F)ccc34)CC2)c2cccc3c2N1CCC3 | 1.26 µM (active) |  | inactive | inactive | inactive | inactive | inactive |  | inactive | inactive | 14.1 µM (active) | inactive | inactive | inactive | inactive | inactive |  |  | 
4 | C=CCN1CC[C@]23c4c5ccc(O)c4O[C@H]2/C(=N/NC(=O)c2ccccc2)CC[C@@]3(O)[C@H]1C5 | 11.2 µM (active) | inactive | inactive | inactive |  | inactive | inactive |  | inactive | inactive |  | inactive | inactive | inactive | inactive | inactive |  |  | 
5 | C#CCN[C@H](C)Cc1ccccc1 | inactive | inactive | inactive | inactive |  | inactive | inactive | inactive | inactive | inactive |  | inactive | inactive | inactive | inactive | inactive | inactive |  | 
6 | CC(N)c1cccc(Cl)c1Cl (stereo not given) | inactive | inactive |  | inactive |  | inactive | inactive | inactive | inactive | inactive |  | inactive | inactive | inactive | inactive | inactive |  |  | 
7 | NNC(N)=O | inactive | inactive | inactive | inactive | inactive | inactive | inactive | inactive | inactive | inactive |  | inactive | inactive | inactive | inactive | inactive | inactive |  | 
8 | NC(CCCCCP(=O)(O)O)C(=O)O (stereo not given) | inactive | inactive | inactive | inactive |  | inactive | inactive | inactive | inactive | inactive |  | inactive | inactive | inactive | inactive | inactive | inactive |  | 
9 | NCCc1c[nH]c2ccc(C(N)=O)cc12 | inactive | inactive | inactive | inactive |  | inactive | inactive | inactive | inactive | inactive | inactive | inactive | inactive | inactive | inactive | inactive | inactive |  | 
10 | Cc1o[nH]c(=O)c1CC(N)C(=O)O (stereo not given) | inactive | inactive | inactive | inactive |  | inactive | inactive |  | inactive | inactive | inactive | inactive | inactive | inactive | inactive | inactive | inactive |  | 
11 | C[C@H](Cc1ccc2c(c1)OC(C(=O)O)(C(=O)O)O2)NC[C@H](O)c1cccc(Cl)c1 | inactive | inactive | inactive | inactive |  | inactive | inactive | inactive | inactive | inactive | inactive | inactive | inactive | inactive | inactive |  |  |  | 
12 | CC(Cc1ccc(OCC(=O)O)cc1)NCC(O)c1cccc(Cl)c1 (stereo not given) | inactive | inactive | inactive | inactive |  | inactive | inactive | inactive | inactive | inactive | inactive | inactive | inactive | inactive | inactive | inactive | inactive |  | 
13 | CN1CCc2cccc(Cl)c2CC1 | inactive | inactive | inactive | inactive |  | inactive | inactive | inactive | inactive | inactive | inactive | inactive | inactive | inactive | inactive | inactive |  |  | 
14 | CC(=O)NBr | inactive | inactive | inactive | inactive |  | inactive | inactive |  | inactive | inactive | inactive | inactive | inactive | inactive | inactive | inactive | inactive | inactive | inactive
15 | C[C@@H]1O[C@H](C[N+](C)(C)C)CS1 | inactive | inactive | inactive | inactive | inactive | inactive | inactive |  | inactive | inactive | inactive | inactive | inactive | inactive | inactive | inactive | inactive |  | 
16 | CCN(CC)c1ncnc2c1ncn2[C@@H]1O[C@H](COP(=O)(O)OP(=O)(O)C(Br)(Br)P(=O)(O)O)[C@@H](O)[C@H]1O | inactive | inactive | inactive | inactive |  |  |  |  |  | inactive | inactive |  |  |  |  |  |  |  | 
17 | CCCN(CCC)C1CCc2cccc(O)c2C1 (stereo not given) | inactive | inactive | inactive | inactive |  | inactive | inactive |  | inactive | inactive | inactive | inactive | inactive | inactive | inactive | inactive |  |  | 
18 | CCCN(CCC)C1Cc2cc(OC)c(OC)cc2C1 | inactive | inactive | inactive | inactive |  | inactive | inactive |  | inactive | inactive |  | inactive | inactive | inactive | inactive | inactive |  |  | 
